Test results published in the supplement of paper PMC12494721.
Where a name gives a salt, the structure may show the parent alone.

Tests used:
Details in all cases: incubation time: 27 h, anaerobic, 37 °C;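 for the amine columns active = adjusted P below 0.05 in both replicates with a change the same way and a mean fold change under 0.8 or over 1.25; inactive = the rest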
[1] = test system: Clostridium sporogenes DSM 1664; experiment: growth (OD595) fold change vs plate DMSO controls (fold change (ratio)); higher = more growth
Summary of the method: (§1)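 Shaken 96-well cultures in mGAM, grown anaerobically for 27 h at 37 °C, were read at 595 nm. OD came from blank-subtracted readings, corrected for background with 20 µM compound solutions in water and scaled by a calibration factor of 5. Growth is the fold change versus the plate's median DMSO control. Values average 2 biological replicates, and any fold change above 1.5 is NA.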

[2] = test system: Escherichia coli IAI1; experiment: as above
Summary of the method: as §1

[3] = test system: Klebsiella aerogenes DSM 30053; experiment: as above
Summary of the method: as §1

[4] = test system: Ruminococcus gnavus DSM 108212; experiment: as above
Summary of the method: as §1

[5] = test system: Klebsiella aerogenes DSM 30053; experiment: fold change of Histamine concentration vs plate DMSO controls (fold change (ratio)); higher = more amine produced, active = hit call of the paper (significant change in both replicates, either direction)
Summary of the method: (§2)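 Using LC–triple-quadrupole MS with dynamic MRM, amines were quantified against external calibration curves and corrected for drift within each batch. Samples were whole anaerobic mGAM cultures of four gut strains, grown 27 h at 37 °C from OD 0.1 before 1:1 dilution, extracted with cold acetonitrile/methanol containing 0.1% formic acid and centrifuged. Compounds were present at 20 µM final (sweeteners at 50 µM final). The numbers are fold changes versus plate DMSO controls, each the mean of 2 biological replicates.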

[6] = test system: Clostridium sporogenes DSM 1664; experiment: fold change of Tryptamine concentration vs plate DMSO controls (fold change (ratio)); higher = more amine produced, active = hit call of the paper (significant change in both replicates, either direction)
Summary of the method: as §2

[7] = test system: Ruminococcus gnavus DSM 108212; experiment: as above
Summary of the method: as §2

[8] = test system: Escherichia coli IAI1; experiment: fold change of Putrescine concentration vs plate DMSO controls (fold change (ratio)); higher = more amine produced, active = hit call of the paper (significant change in both replicates, either direction)
Summary of the method: as §2

[9] = test system: Klebsiella aerogenes DSM 30053; experiment: as above
Summary of the method: as §2

[10] = test system: Escherichia coli IAI1; experiment: fold change of Cadaverine concentration vs plate DMSO controls (fold change (ratio)); higher = more amine produced, active = hit call of the paper (significant change in both replicates, either direction)
Summary of the method: as §2

[11] = test system: Klebsiella aerogenes DSM 30053; experiment: as above
Summary of the method: as §2

[12] = test system: Ruminococcus gnavus DSM 108212; experiment: fold change of 2-Phenylethylamine concentration vs plate DMSO controls (fold change (ratio)); higher = more amine produced, active = hit call of the paper (significant change in both replicates, either direction)
Summary of the method: as §2

Compound	growth [1]	growth [2]	growth [3]	growth [4]	fold change of Histamine concentration [5]	fold change of Tryptamine concentration [6]	fold change of Tryptamine concentration [7]	fold change of Putrescine concentration [8]	fold change of Putrescine concentration [9]	fold change of Cadaverine concentration [10]	fold change of Cadaverine concentration [11]	fold change of 2-Phenylethylamine concentration [12]
c1ccc2c(c1)CCCC2C1=NCCN1 (centres undefined) [Tetrahydrozoline hydrochloride] (20 µM)	0.99	0.997	1.01	0.897	0.99 (inactive)	1.01 (inactive)	0.993 (inactive)	1.04 (inactive)	0.992 (inactive)	0.966 (inactive)	1 (inactive)	1.01 (inactive)
O=c1n(CCCN2CCN(c3cccc(Cl)c3)CC2)nc2ccccn12 [Trazodone hydrochloride] (20 µM)	1.09	0.982	0.987	1.06	1.03 (inactive)	0.988 (inactive)	0.809 (inactive)	1.01 (inactive)	0.997 (inactive)	0.982 (inactive)	0.99 (inactive)	0.799 (inactive)
OCC(O)CN1CCN(c2ccccc2)CC1 (centres undefined) [Dropropizine] (20 µM)	0.934	1.02	1.02	1.1	1.08 (inactive)	1.04 (inactive)	1.05 (inactive)	0.998 (inactive)	1 (inactive)	1.04 (inactive)	0.992 (inactive)	1.05 (inactive)
CNS(=O)(=O)Cc1ccc2[nH]cc(CCN(C)C)c2c1 [Sumatriptan succinate] (20 µM)	1.11	0.977	1.21	0.976	0.809 (inactive)	1.05 (inactive)	1.01 (inactive)	0.895 (inactive)	0.992 (inactive)	1.03 (inactive)	1.03 (inactive)	1.06 (inactive)
CC(=O)/N=c1/sc(S(N)(=O)=O)nn1C [Methazolamide] (20 µM)	1.08	1.07	1.01	0.848	0.962 (inactive)	1.02 (inactive)	1.07 (inactive)	0.979 (inactive)	0.981 (inactive)	0.958 (inactive)	0.996 (inactive)	1.12 (inactive)
CC(=O)N[C@@H](CCC(N)=O)C(=O)O [Acetyl-L-glutamine] (20 µM)	1.04	0.982	0.977	1.12	1.03 (inactive)	0.997 (inactive)	1.02 (inactive)	0.98 (inactive)	1 (inactive)	0.977 (inactive)	0.99 (inactive)	1.05 (inactive)
CC(=O)OCC(=O)[C@@]1(O)[C@H](C)C[C@H]2[C@@H]3CCC4=CC(=O)C=C[C@]4(C)[C@@]3(F)[C@@H](O)C[C@@]21C [Dexamethasone acetate] (20 µM)	1.05	1.01	0.986	0.878	1.02 (inactive)	1.06 (inactive)	1.01 (inactive)	0.987 (inactive)	1.02 (inactive)	1.02 (inactive)	0.983 (inactive)	0.993 (inactive)
C=CC(N)CCC(=O)O (centres undefined) [Vigabatrin hydrochloride] (20 µM)	1.11	1.06	1.17	0.977	0.856 (inactive)	0.993 (inactive)	1.02 (inactive)	1.02 (inactive)	1.01 (inactive)	0.978 (inactive)	1.03 (inactive)	1 (inactive)
O=P(O)(O)C(Cl)(Cl)P(=O)(O)O [Clodronate disodium] (20 µM)	0.99	1.03	1.02	1.09	1.02 (inactive)	0.973 (inactive)	0.999 (inactive)	1.02 (inactive)	1.02 (inactive)	1.03 (inactive)	1 (inactive)	0.981 (inactive)
COc1ccc(C(=O)c2ccccc2O)c(O)c1 [Dioxybenzone] (20 µM)	0.846	0.791	0.972	0.955	0.962 (inactive)	1 (inactive)	0.977 (inactive)	0.86 (inactive)	0.985 (inactive)	1.07 (inactive)	0.996 (inactive)	0.937 (inactive)
Cc1cc(C(=O)NNCc2ccccc2)no1 [Isocarboxazid] (20 µM)	1.17	1.04	1.18	0.995	0.915 (inactive)	1.09 (inactive)	1.07 (inactive)	1.05 (inactive)	0.987 (inactive)	0.983 (inactive)	1.02 (inactive)	1.09 (inactive)
O=C(O)c1cc(/N=N/c2ccc(S(=O)(=O)Nc3ccccn3)cc2)ccc1O [Sulfasalazine] (20 µM)	0.986	1	1.05	0.978	0.971 (inactive)	1.01 (inactive)	1 (inactive)	0.913 (inactive)	0.995 (inactive)	1.01 (inactive)	1.01 (inactive)	0.954 (inactive)
